# According to the supplement of paper PMC9844399:
# Structures can show the parent of a compound that is named as a salt.
# Tested on: HeLa
# Test: nuclear count per well, robust Z-score vs DMSO; higher = more cells (less toxicity)
# Conditions: 10 µM; 6 h
# 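Wherever MALAT1 nuclear FISH intensity, robust Z-score vs DMSO is given: High-content confocal imaging of branched-DNA amplified FISH in 384-well plates, Hoechst-defined nuclei, score is well value minus plate DMSO median over DMSO robust SD, four wells per compound.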
# 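Wherever nuclear count per well, robust Z-score vs DMSO is given: Hoechst-stained nuclei counted by automated confocal imaging of four fields per well in 384-well plates, with the robust Z-score based on the per-plate DMSO median and robust SD.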
row,SMILES,nuclear count per well
1,CCN(CCO)CCCC(C)Nc1ccnc2cc(Cl)ccc12 (centres undefined) [Hydroxychloroquine Sulfate],-1.11
2,CCCCC(C)(O)C/C=C/[C@H]1[C@H](O)CC(=O)[C@@H]1CCCCCCC(=O)OC (mixture of isomers) [Misoprostol],0.593
3,C=C(c1ccc(C(=O)O)cc1)c1cc2c(cc1C)C(C)(C)CCC2(C)C [Bexarotene],-0.918
4,CCCCCCCCCCCCC/C=C/[C@@H](O)[C@H](CO)NC(C)=O [C2 Ceramide],0.589
5,CN(C)c1ccc(O)c2c1C[C@H]1C[C@H]3[C@H](N(C)C)C(O)=C(C(N)=O)C(=O)[C@@]3(O)C(O)=C1C2=O,1.36

# Tested on: HeLa
# Test: MALAT1 nuclear FISH intensity, robust Z-score vs DMSO; higher = more nuclear MALAT1 lncRNA, active = -3 or less
# Conditions: 10 µM; 6 h
row,SMILES,MALAT1 nuclear FISH intensity
1,Nc1nc(=O)n([C@@H]2CS[C@H](CO)O2)cc1F [Emtricitabine],0.714 (inactive)
2,COC(=O)C1=C(C)NC(C)=C(C(=O)OC(C)C)C1c1cccc2nonc12 (centres undefined) [Isradipine],0.295 (inactive)
3,CN(C)CCc1c[nH]c2ccc(Cn3cncn3)cc12 [Rizatriptan Benzoate],-0.661 (inactive)
4,CN1C(=O)OC(C)(C)C1=O [Trimethadione],0.495 (inactive)
5,COc1cc2c(cc1OC)-c1c/c(=N\c3c(C)cc(C)cc3C)n(C)c(=O)n1CC2 [Trequinsin],-1.6 (inactive)
6,CC(C)(C(=O)NCC(F)(F)C(F)(F)F)C(=O)N[C@@H]1C(=O)Nc2ccccc2-c2ccccc21,-1.46 (inactive)
7,Nc1nc(O)c2ncn(CCC(CO)CO)c2n1 [Penciclovir],1.38 (inactive)
8,CC1(C)S[C@@H]2[C@H](NC(=O)Cc3ccccc3)C(=O)N2[C@H]1C(=O)O [Penicillin G Potassium (Benzylpenicillin)],-0.0727 (inactive)
9,CCCCC/C=C\C\C=C/C=C/C=C/[C@@H](SC[C@H](NC(=O)CC[C@H](N)C(=O)O)C(=O)NCC(=O)O)[C@@H](O)CCCC(=O)O [Leukotriene C4],1.5 (inactive)
10,O=C1Nc2ccccc2/C1=C1/Nc2ccccc2C1=O [Indirubin],-1.02 (inactive)
11,CCN(CC)CCCC(C)Nc1c2ccc(Cl)cc2nc2ccc(OC)cc12 (centres undefined),-2.2 (inactive)
12,COc1cc2ncnc(Nc3cccc(Cl)c3)c2cc1OC,-0.787 (inactive)
13,CC(C)NCC(O)COc1ccc(CCOCC2CC2)cc1 (centres undefined),0.661 (inactive)
14,CC(/C=C/C(=O)NO)=C\[C@@H](C)C(=O)c1ccc(N(C)C)cc1 [Trichostatin-A],0.794 (inactive)
15,C#C[C@]1(O)CC[C@H]2[C@@H]3CCC4=CCCC[C@@H]4[C@H]3C(=C)C[C@@]21CC [Desogestrel],-0.0225 (inactive)
16,CO/N=C(\C(=O)N[C@@H]1C(=O)N2C(C(=O)O)=C(COC(N)=O)CS[C@H]12)c1ccco1,-0.402 (inactive)
17,O=C1O[C@H]([C@@H](O)CO)C(O)=C1O [Ascorbic acid],0.0471 (inactive)
18,O=C(O)CC[C@H]1CC[C@@](c2cc(F)ccc2F)(S(=O)(=O)c2ccc(Cl)cc2)CC1,-1.02 (inactive)
19,COc1cc2ncnc(Nc3cccc(Cl)c3)c2cc1OC [Tyrphostin AG 1478],0.00369 (inactive)
20,CC(C)Nc1cccnc1N1CCN(C(=O)c2cc3cc(NS(C)(=O)=O)ccc3[nH]2)CC1 [Delavirdine Mesylate],1.25 (inactive)

row,SMILES,MALAT1 nuclear FISH intensity
1,CC[N+](C)(CC)CCC[n+]1c(-c2ccccc2)c2cc(N)ccc2c2ccc(N)cc21 [Propidium iodide],-0.925 (inactive)
2,CCCC(=O)Nc1ncnc2c1ncn2[C@@H]1O[C@@H]2COP(=O)(O)O[C@H]2[C@H]1OC(=O)CCC [Dibutyrylcyclic AMP],-0.304 (inactive)
3,CCCCC1C(=O)N(c2ccccc2)N(c2ccccc2)C1=O [Phenylbutazone],-1.49 (inactive)
4,CNCC[C@H](Oc1cccc2ccccc12)c1cccs1,1.52 (inactive)
5,CC(=O)O[C@H]1C(=O)[C@@]2(C)[C@H]([C@H](OC(=O)c3ccccc3)[C@]3(O)C[C@H](OC(=O)[C@H](O)[C@@H](NC(=O)c4ccccc4)c4ccccc4)C(C)=C1C3(C)C)[C@]1(OC(C)=O)CO[C@@H]1C[C@@H]2O [Taxol = Paclitaxel],-0.638 (inactive)
6,CO[C@H]1C[C@@H]2CC[C@@H](C)[C@@](O)(O2)C(=O)C(=O)N2CCCC[C@H]2C(=O)O[C@H]([C@H](C)C[C@@H]2CC[C@@H](O)[C@H](OC)C2)CC(=O)[C@H](C)/C=C(\C)[C@@H](O)[C@@H](OC)C(=O)[C@H](C)C[C@H](C)/C=C/C=C/C=C/1C [Rapamycin],1.16 (inactive)
7,O=C1CCCC(=O)C1C(=O)c1ccc(C(F)(F)F)cc1[N+](=O)[O-] [Nitisinone],-0.16 (inactive)
8,CC/C=C\C/C=C\C/C=C\C/C=C\C/C=C\C/C=C\CCC(=O)O [Docosahexaenoic acid(22:6 n-3)],-0.455 (inactive)
9,CCN1CCCC1CNC(=O)c1cc(S(N)(=O)=O)ccc1OC (centres undefined) [Sulpiride],-1.43 (inactive)
10,CCCCOc1cc(CC2CNC(=O)N2)ccc1OC (centres undefined),-1.02 (inactive)
11,Nc1ccn([C@@H]2O[C@H](CO)[C@@H](O)[C@@H]2O)c(=O)n1 [Cytarabine],1.16 (inactive)
12,CC(C)NCC(O)COc1ccc(CC(N)=O)cc1 (centres undefined),-0.232 (inactive)
13,CCCCCCCCCCC1=C(C)C(=O)C(OC)=C(OC)C1=O [Decylubiquinone],-0.132 (inactive)
14,Clc1ccc(C(Cn2ccnc2)OCc2csc3c(Cl)cccc23)c(Cl)c1 (centres undefined) [Sertaconazole],1.16 (inactive)
15,CCN(CCO)CCCC(C)Nc1ccnc2cc(Cl)ccc12 (centres undefined) [Hydroxychloroquine Sulfate],-0.075 (inactive)
16,CCCCC(C)(O)C/C=C/[C@H]1[C@H](O)CC(=O)[C@@H]1CCCCCCC(=O)OC (mixture of isomers) [Misoprostol],-2.26 (inactive)
17,C=C(c1ccc(C(=O)O)cc1)c1cc2c(cc1C)C(C)(C)CCC2(C)C [Bexarotene],-1.19 (inactive)
18,CCCCCCCCCCCCC/C=C/[C@@H](O)[C@H](CO)NC(C)=O [C2 Ceramide],0.202 (inactive)
19,CN(C)c1ccc(O)c2c1C[C@H]1C[C@H]3[C@H](N(C)C)C(O)=C(C(N)=O)C(=O)[C@@]3(O)C(O)=C1C2=O,0.55 (inactive)
